Laboratory results published in PMC5540273 (PLoS ONE, 2017).

Assays:
Details in all cases: concentration: 1 μM, replicates: in singlicate; n = 1
TSSK1B = system: TSSK1B
TSSK3 = system: TSSK3
TTK = system: TTK
TXK = system: TXK
[1] = system: TYK2(JH1domain-catalytic)
[2] = system: TYK2(JH2domain-pseudokinase)
TYRO3 = system: TYRO3
ULK1 = system: ULK1
ULK2 = system: ULK2
ULK3 = system: ULK3
VEGFR2 = system: T1, VEGFR2
T1 construct: gene KDR

VPS34 = system: T2, VPS34
T2 construct: gene PIK3C3

VRK2 = system: VRK2
WEE1 = system: WEE1
WEE2 = system: WEE2
WNK1 = system: WNK1
WNK2 = system: WNK2
WNK3 = system: WNK3
WNK4 = system: WNK4
YANK1 = system: T3, YANK1
T3 construct: gene STK32A
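Further: KINOMEscan kinase panel screen.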

SMILES	%Inh (TSSK1B) [%]	%Inh (TSSK3) [%]	%Inh (TTK) [%]	%Inh (TXK) [%]	%Inh [1] [%]	%Inh [2] [%]	%Inh (TYRO3) [%]	%Inh (ULK1) [%]	%Inh (ULK2) [%]	%Inh (ULK3) [%]	%Inh (VEGFR2) [%]	%Inh (VPS34) [%]	%Inh (VRK2) [%]	%Inh (WEE1) [%]	%Inh (WEE2) [%]	%Inh (WNK1) [%]	%Inh (WNK2) [%]	%Inh (WNK3) [%]	%Inh (WNK4) [%]	%Inh (YANK1) [%]
COC(=O)c1cccc(NC(=O)NC2CCN(c3ccnc(Nc4ccc(OC)cc4)n3)C2)c1 (stereo not shown) [GSK1379746]	13	7	0	8	33	51	0	0	3	9	0	0	0	7	0	11	4	51	46	0
CNc1nc(-c2ccc3c(N)n[nH]c3c2)cc(N2C[C@@H](C(=O)Nc3ccccc3)CC[C@H]2C)n1 [GSK2298859]	0	6	21	10	22	13	0	0	0	0	0	7	0	9	0	0	0	33	29	46
Fc1ccc(-c2nc3n(c2-c2ccncc2)CCS3)cc1 [GI98581]	0	22	0	0	8	11	0	2	0	0	0	21	0	3	7	0	7	13	2	13
Cc1ccc(NC(=O)Nc2ccccc2F)cc1-c1ccc(C(=O)Nc2ccncc2)cc1 [GSK1398477]	3	11	22	8	0	0	9	8	0	0	0	11	0	26	12	2	0	0	0	5
O=C(Nc1n[nH]c2cc(-c3ccsc3)ccc12)C1CC1 [SB-732932]	13	27	35	5	9	0	14	21	6	32	13	27	0	0	13	18	34	18	9	0
Cc1ccccc1-c1cc(-c2c[nH]nc2-c2ccccn2)ccn1 [GW680061]	1	15	6	0	0	18	35	0	0	13	0	0	0	8	0	14	14	24	31	0
Cc1c(Cn2c(C)c(C)n3c(=O)cc(N4CCOCC4)nc23)cccc1C(F)(F)F [GSK2328680]	11	7	0	20	5	4	0	9	0	14	0	20	0	9	14	0	0	0	0	6
Cc1cccc2c(-c3ccncn3)c(-c3ccc(F)cc3)nn12 [GW515532]	16	0	14	12	30	24	0	19	0	10	5	30	0	0	0	16	0	22	0	26
Cn1cncc1-c1cc2c(Nc3ccc(OCc4ccccc4)cc3)ncnc2cn1 [GW281179]	18	10	7	21	96.8	27	0	0	0	0	0	0	0	2	0	7	7	25	14	0
O=C1NC(=O)C(c2ccc(Cl)cc2)=C1Nc1ccc(O)cc1 [SB-340867]	0	0	100	18	0	0	0	0	0	10	0	2	0	0	0	0	48	0	0	0
COc1ccc2cc(-c3nc(-c4ccccc4C(C)C)[nH]c3-c3ccncc3)ccc2c1 [SB-660566]	54	31	0	35	7	27	0	19	0	14	0	0	0	12	15	10	14	42	0	16
c1ccc(-c2ccnc3[nH]ccc23)cc1 [SB-693578]	28	2	6	28	63	73	0	33	0	33	32	0	27	10	23	0	11	48	37	0
COc1ccc(Nc2nccc(N3CCC(NC(=O)c4cc5ccccc5s4)C3)n2)cc1 (stereo not shown) [GSK1379738]	0	19	0	67	9	26	0	5	0	14	0	0	0	10	0	14	11	34	24	0
CNC(=O)c1ccc(C)c(-n2c(C)cc(OCc3ccc(F)cc3F)c(Br)c2=O)c1	0	0	0	0	0	0	0	0	0	0	0	0	0	0	0	0	0	0	0	4
CC(C)c1ccc(O)cc1Nc1ccnc2ccc(C(F)(F)F)cc12 [GW482059]	0	3	2	19	23	0	0	20	0	8	0	15	0	0	5	1	0	0	0	0
COc1cccc(NC(=O)Nc2ccc(C)c(-c3ccc(C(=O)Nc4ccncc4)cc3)c2)c1 [GSK1398474]	0	6	13	0	0	0	0	6	0	0	6	0	0	11	4	0	0	28	0	18
O=c1cc(N2CCOCC2)nc2n(Cc3cccc(Cl)c3Cl)c3ccccc3n12 [GSK2299009]	10	20	8	0	0	0	0	18	0	2	7	96.7	0	28	17	6	42	5	0	22
COc1ccc(CSc2nnc(-c3ccc4ncsc4c3)o2)cc1C(F)(F)F	0	0	13	0	0	0	0	0	0	0	0	0	0	0	0	0	8	0	0	0
Nc1nccc(-c2c(-c3ccc(F)cc3)ncn2C2CCN(Cc3ccccc3)CC2)n1 [SB-219980]	0	0	0	0	7	49	15	31	0	22	1	0	0	0	0	7	12	0	0	28
Cc1ccccc1Cn1ccn2c(=O)cc(N3CCOCC3)nc12 [GSK2269905]	10	0	5	7	0	0	0	16	0	9	0	88	0	0	0	10	0	8	0	8
CC(=O)c1c(C)c2cnc(Nc3ccn(C)n3)nc2n(C2CCCC2)c1=O	16	0	52	0	0	0	0	0	6	0	0	3	28	0	0	0	0	0	0	0

SMILES	%Inh (TSSK1B) [%]	%Inh (TSSK3) [%]	%Inh (TTK) [%]	%Inh (TXK) [%]	%Inh [1] [%]	%Inh [2] [%]	%Inh (TYRO3) [%]	%Inh (ULK1) [%]	%Inh (ULK2) [%]	%Inh (ULK3) [%]	%Inh (VEGFR2) [%]	%Inh (VPS34) [%]	%Inh (VRK2) [%]	%Inh (WEE1) [%]	%Inh (WEE2) [%]	%Inh (WNK1) [%]	%Inh (WNK2) [%]	%Inh (WNK3) [%]	%Inh (WNK4) [%]	%Inh (YANK1) [%]
Cn1cnc2c(N)ncnc21 [SKF-97623]	0	0	0	0	0	0	0	0	0	0	100	0	96.8	0	29	0	8	0	0	0
COc1ccc(Nc2nccc(N3CCC(NC(=O)C(C)c4ccc(Cl)cc4)C3)n2)cc1 (stereo not shown) [GSK1379735]	1	24	29	21	28	1	22	9	9	9	0	15	0	16	0	6	31	8	0	69
COC(=O)C(NC(=O)NC1CCN(c2ccnc(Nc3ccc(F)cc3)n2)C1)c1ccccc1 (stereo not shown) [GSK1379712]	14	23	3	0	13	22	0	0	3	4	14	0	24	9	0	22	28	36	25	0
Cc1ccc(NC(=O)Nc2ccc(Cl)c(C(F)(F)F)c2)cc1-c1ccc(C(=O)Nc2ccncc2)cc1 [GSK1398470]	0	9	32	0	0	0	0	44	0	51	0	0	8	3	10	0	8	0	0	60
CCn1c(-c2c(N)noc2C)nc2cnccc21 [SB-737856]	19	3	0	31	0	21	12	18	7	16	0	0	0	18	11	20	0	17	78	9
CC[C@@H]1CO[C@H](C(=O)Nc2ccccc2)CN1c1cc(-c2ccc3c(N)n[nH]c3c2)nc(NC)n1 [GSK2376236]	0	13	0	0	0	0	0	13	10	4	8	12	0	2	0	4	10	5	0	41
Cl.Cl.Cl.N#Cc1ccc(CCNc2nccc(-c3cccc(CN4CCNCC4)c3)n2)cc1 [GSK2137462]	0	5	14	2	0	0	23	11	12	2	0	7	0	90.8	0	0	0	0	95.5	12
Cc1ccc(NC(=O)Nc2ccccc2)cc1-c1ccc(C(=O)Nc2ccncc2)cc1 [GSK1398471]	0	0	2	0	0	0	15	12	0	7	0	0	0	26	0	0	36	0	0	9
Cc1cnc(N)c(/C=C/c2cncc(C(=O)NCCc3ccc(Cl)cc3Cl)c2)c1.Cl [GSK190937]	6	0	0	4	0	9	0	0	0	0	0	0	26	5	0	3	4	30	4	0
CC(=O)c1cccc(NC(=O)NC2CCN(c3ccnc(Nc4ccc(F)cc4)n3)C2)c1 (stereo not shown) [GSK1379710]	39	32	23	16	26	22	0	2	4	10	8	10	19	19	10	10	0	49	22	12
Cc1nccc(-c2c(-c3ccc(F)cc3)ncn2CCCN2CCOCC2)n1.Cl [SB-282975]	3	43	0	31	42	28	14	9	26	20	0	0	0	9	16	12	6	2	0	0
NS(=O)(=O)c1cccc(N/C=C2\C(=O)Nc3ccc(S(=O)(=O)Cc4c(Cl)cccc4Cl)cc32)c1 [GSK398099]	21	14	0	6	30	27	0	13	4	19	0	0	0	10	20	20	8	0	0	1
CS(=O)(=O)CCNCc1nc(-c2ccc3ncnc(Nc4ccc5c(cnn5Cc5ccccc5)c4)c3c2)cs1.Cl.Cl [GW569716]	0	1	3	3	22	57	0	0	0	0	0	0	16	0	5	5	3	0	62	3
Cc1ccc(NC(=O)c2ccc(Cl)cc2)cc1-c1ccc(C(=O)Nc2ccncc2)cc1 [GSK1398467]	18	6	0	8	0	17	0	0	0	0	0	0	27	0	8	0	0	31	22	2
CS(=O)(=O)Cc1ccc(Nc2nccc(-c3c(-c4cccc(NC(=O)C5CCCCC5)c4)nn4ncccc34)n2)cc1 [GSK350559]	14	8	0	17	0	12	18	5	20	18	29	0	49	0	0	0	14	0	44	26
O=C(Nc1n[nH]c2nc(-c3cccs3)c(Br)cc12)C1CCCC1 [SB-743341]	24	0	37	7	0	7	1	26	32	0	28	0	0	0	22	0	5	0	3	24
COc1nccc(-c2c(-c3ccc(F)cc3)ncn2CCCN2CCOCC2)n1 [SB-282852]	0	50	0	6	13	25	0	0	33	12	1	21	77	0	52	11	14	0	0	0
CS(=O)(=O)CCNCc1nc(-c2ccc3ncnc(Nc4ccc(OCc5ccccc5)c(Cl)c4)c3c2)cs1.Cl [GW582764]	19	8	0	6	30	35	0	5	0	3	0	0	50	0	16	6	13	45	60	0
CCn1c(-c2ccccc2)nc2cnccc21 [SB-733416]	32	14	0	9	24	45	0	20	0	14	0	0	34	8	2	17	0	26	19	0
Cc1c(Cn2c3ccccc3n3c(=O)cc(N4CCOCC4)nc23)cccc1C(F)(F)F [GSK2306394]	3	0	27	0	26	0	0	21	0	7	0	80	0	0	3	2	23	0	0	0
